From PubChem BioAssay
ROS inducer: ROS inducers in U2OS cancer cells, primary screen, cell-based, H2DCF-DA fluorescence | AID 624156, 2012 | ROS induction (% of piperlongumine), % at 10 µM | 2% of 46,000 active | U2OS ROS induction; in the data active = ROS induction above about 79%, passing the limit was not always enough; inconclusive = no clear call, values can overlap the other calls;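 note: 0% = DMSO vehicle median and 100% = reference compound median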
YB-1 expr inh: inhibitors of YB-1 gene expression, primary screen, cell-based, fluorescence | U2OS, qRT-PCR YB-1 vs CDIP delta delta Cp, 16 h; hits give high values; zero = DMSO, each unit about twofold | delta delta Cp (YB-1 minus CDIP) (test concentration not listed) | 0.37% of 30,000 active | AID 434959, 2010;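 active = delta delta Cp rounded down to an integer at or above 3, about 3 SD of DMSO wells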;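 note: higher means less YB-1 transcript or more CDIP transcript relative to DMSO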
* = called active by the depositor; u = inconclusive; x = no result given. Most compounds without a hit are left out; they make up all but 2.1% or so of the library.

SMILES	ROS inducer	YB-1 expr inh
Cc1cc(I)ccc1NC(=O)CN(c1cccc(F)c1)S(C)(=O)=O	46.2	x
CCc1ccc2nc(N3CCC(C(=O)NCc4ccccc4)CC3)sc2c1	-9.0	x
COCCOC(=O)N1C(=O)[C@@]2(c3cc(C#Cc4ccc(OC)cc4)ccc31)[C@H](C(N)=O)[C@H]1C(=O)O[C@H](c3ccccc3)[C@H](c3ccccc3)N1[C@@H]2c1ccc(OCCO)cc1	13.7	-0.325
N#Cc1c(C(F)(F)F)cc(-c2cccs2)nc1SCC(=O)Nc1ccccc1C(F)(F)F	8.4	x
O=C(NC1CC1)c1ccccc1SCc1ccc(F)cc1	-3.0	x
C[C@H](CO)N1C[C@H](C)[C@@H](CN(C)Cc2ccc(Cl)c(Cl)c2)Oc2c(NC(=O)c3ccc(-c4nccs4)cc3)cccc2C1=O	96.6*	-0.496
C[C@H]1CN([C@@H](C)CO)C(=O)c2cc(NC(=O)Cc3cn(C)c4ccccc34)ccc2O[C@@H]1CN(C)Cc1ccc(C(F)(F)F)cc1	122.4*	-0.461
COc1cc(OC)c(NC(=O)CN(C)S(=O)(=O)c2ccc(C)cc2)cc1Cl	1.4	x
CS/C(NCC1CC1)=C(/C#N)C(=O)c1ccc(Cl)cc1	195.9*	-0.471
C[C@H]1CN([C@@H](C)CO)C(=O)c2cccc(NC(=O)NC3CCCCC3)c2O[C@H]1CN(C)Cc1ccc(-c2ccccc2)cc1	11.6	-0.195
O=C(O)c1ccccc1C(=O)NCc1ccccc1Cl	-13.5	x
Cc1cccc(N(CC(=O)Nc2ccc(I)cc2C)S(C)(=O)=O)c1	128.8*	x
O=C(c1ccccc1)N1CN(C2CCCCC2)Cc2c1sc1c2CCCC1	33.7	-0.246
C=C[C@]1(C)C[C@H](O)[C@H]2C(=C)C(=O)O[C@@H]2[C@H]1C(=C)CO	15.4	0.562
C[C@@H]1CCCCO[C@H](CN(C)S(=O)(=O)c2ccc(F)cc2)[C@@H](C)CN([C@H](C)CO)C(=O)c2cc(NS(=O)(=O)c3cccs3)ccc2O1	22.8	-0.132
C[C@H](CO)N1C[C@H](C)[C@H](CN(C)C(=O)Nc2ccc(F)cc2)Oc2ncc(-c3cccc(F)c3)cc2C1=O	74.8	-0.339
CC(C)(C)c1ccc(-c2nnc(SCC(=O)Nc3ccccc3[N+](=O)[O-])o2)cc1	1.2	x
COc1ccccc1-c1cc(C(F)(F)F)nc(S(=O)(=O)CCCC(=O)N2CCOCC2)n1	89.8*	x
CN(Cc1ccccc1)C(=O)CCN1C(=O)COc2ccccc21	-14.7	x
CC(NS(=O)(=O)c1ccc(C(C)(C)C)cc1)C1C2CC3CC(C2)CC1C3 (stereo unspecified)	-2.3	x
FC(F)(F)C1NCCc2c1[nH]c1ccccc21 (stereo unspecified)	-5.8	x
C[C@H]1CN([C@@H](C)CO)C(=O)c2cccc(NC(=O)c3cnccn3)c2O[C@@H]1CN(C)Cc1ccc(-c2ccccc2)cc1	118.3*	-0.216
Cc1ccccc1NC(=O)COc1ccc(C)c([N+](=O)[O-])c1	113.7*	x
CC(C)CCNC(=O)c1cnn2c(C(F)(F)F)cc(-c3ccco3)nc12	119.1*	x
CCC(C)c1ccc(NC(=O)C2CC(=O)N(c3ccc(C)cc3)C2)cc1 (stereo unspecified)	-11.4	x
SMILES	ROS inducer	YB-1 expr inh
Cc1nc2ccccn2c1-c1ccnc(SCC(=O)Nc2ccc(C(C)C)cc2)n1	1.5	x
CC1CCc2sc(NC(=O)C(Cc3ccccc3)Cc3ccccc3)c(C#N)c2C1 (stereo unspecified)	0.6	-0.0778
COCCOC(=O)N1C(=O)[C@@]2(c3ccccc31)[C@H](c1ccccc1OCCO)N1[C@H](c3ccccc3)[C@H](c3ccccc3)OC(=O)[C@H]1[C@@H]2C(N)=O	u	-0.106
N#CCc1nc(-c2ccc(Cl)c(Cl)c2)cs1	18.0	x
O=C(Nc1cc2c(ccc3ccccc32)oc1=O)c1ccccc1	-1.6	3.29*
Cc1ccc(S(=O)(=O)Nc2ccc3oc(=O)sc3c2)cc1	4.7	x
Cc1sc2ncnc(N3CCN(C)CC3)c2c1-c1ccccc1	32.0	x
COc1ccc(C(=O)NCc2cccnc2)cc1C(=O)NCc1cccnc1	-3.1	-0.0974
Cc1cc(Br)ccc1NC(=O)CN(C)S(=O)(=O)c1ccc(Cl)cc1	134.8*	x
CCOC(=O)c1ccc(NC(=O)O[C@H]2[C@H](OC(=O)Nc3ccccc3)[C@@H](OC(=O)Nc3ccccc3)[C@@H](OC)O[C@@H]2CO)cc1	88.3*	-0.355
NC(=O)CSc1ccc(-c2ccncc2)nn1	-12.1	x
COc1cc2c(cc1OC)CN(C(=O)[C@@H]1[C@H]3C(=O)O[C@H](c4ccccc4)[C@H](c4ccccc4)N3[C@H](c3ccc(OCCO)cc3)[C@@]13C(=O)Nc1ccccc13)CC2	98.2*	-0.133
